Consider 15 compounds from PubChem BioAssay (NCI).

Test systems include T-47D breast; BT-549 breast; MDA-MB-435 melanoma; SW-620 colon; MCF7 breast; HCT-116 colon; HCC-2998 colon; KM12 colon.
What all share (assay): NCI-60 one-dose screen, 48 h (100 = growth as untreated, 0 = no growth, -100 = all killed)
What all share (conditions): 10 µM unless noted

SMILES strings stand for the structures. Values joined by “and” are separate entries in the source; they are usually repeats but may differ in a detail not shown here. Identical values can stand only once. This is part of a sample that, as a whole, favours compounds with a hit. Of some 83,000 tested, about 20% had one in any assay.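 Values shown are percent growth following 48 h exposure of cells in 96-well plates to a single concentration of compound; below 10 was considered active.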 Unmarked numbers belong to inactive results. Active and inactive are the calls of the source.

Consider `CN(C)C(=O)c1cc2cnc(Nc3ccc(-c4csc5c(=S)cc(N6CCOCC6)oc45)cc3)nc2n1C1CCCC1`, for which the growth with T-47D breast was -3.44% (active); in the assay with BT-549 breast it was 9.89% (active); in the assay with MDA-MB-435 melanoma, 17.3%; in the assay with SW-620 colon, 4.89% (active); in the assay with MCF7 breast, -5.27% (active); in the assay with HCT-116 colon it was 2.89% (active). In addition, the growth is 8.51% (active) with HCC-2998 colon and 6.53% (active) in the assay on KM12 colon.
With `CCCCCCNC(=O)Oc1ccc(/C(=C(/CC)Cc2ccccc2)c2ccc(OCCCN(C)C)cc2)cc1`, the growth was 54.4% in the assay with T-47D breast; 82.8% in the assay on BT-549 breast; 87.8% with MDA-MB-435 melanoma; 59.6% in the assay on SW-620 colon; 22.9% in the assay on MCF7 breast; 39.8% in the assay on HCT-116 colon. In addition, the growth in the assay with HCC-2998 colon is 24.1%; with KM12 colon it was 82.4%.
Turning to `CCOc1nc(-c2ccccc2)cc2c(O)c(C(=O)N/N=C/c3ccc(N(C)C)cc3)[nH]c(=O)c12`, the growth in the assay with T-47D breast is 218%; with BT-549 breast, 125%; in the assay with MDA-MB-435 melanoma, 118%; in the assay on SW-620 colon, 97.8%; with MCF7 breast, 92.9%; in the assay with HCT-116 colon, 112%. Besides, the figures for the growth in the assay with HCC-2998 colon and with KM12 colon were -14.8% (active) and 109%, respectively.
In the case of `Clc1nccc2c(-c3csc(-c4c[nH]c5ccc(Br)cc45)n3)c[nH]c12`, the growth is 17.7% in the assay with T-47D breast; 53.2% in the assay on BT-549 breast; 36.9% with MDA-MB-435 melanoma; -31.1% (active) in the assay on SW-620 colon; 23.7% with MCF7 breast; 22.8% in the assay with HCT-116 colon. The values for the growth with HCC-2998 colon and in the assay on KM12 colon were 27.8% and 17.1%, respectively.
In the case of `Nc1nc(Cl)nc2c1ncn2C1OC(CO)C(O)C1O` (stereo not given), the growth in the assay on T-47D breast is 93.5% and 107%; in the assay on BT-549 breast it was 40.2%; in the assay with MDA-MB-435 melanoma, 49.2% and 53.5%; in the assay on SW-620 colon, 66.5% and 72.8%; in the assay with MCF7 breast it was 37.8% and 33.8%; in the assay on HCT-116 colon it was 41.9% and 43%. Besides, the growth with HCC-2998 colon was 51% and 51.7%; in the assay on KM12 colon, 60.1% and 86.2%.
With `O=[N+]([O-])c1ccc2[nH]c3nccc(NCc4cccc(Cl)c4)c3c2c1`, the growth is 67.4% in the assay with T-47D breast; 70% with BT-549 breast; 77% in the assay with MDA-MB-435 melanoma; 63.6% in the assay with SW-620 colon; 82.4% in the assay with MCF7 breast; 67.6% with HCT-116 colon. Moreover, the results for the growth in the assay with HCC-2998 colon and in the assay with KM12 colon were 114% and 84.7%, respectively.
With `Nc1n[nH]c2cccc(C#Cc3cccc(C(=O)Nc4ccc(CN5CCOCC5)c(C(F)(F)F)c4)c3)c12`, the growth in the assay on T-47D breast was 6.17% (active); in the assay on BT-549 breast, 23.7%; in the assay with MDA-MB-435 melanoma it was 38.7%; in the assay with SW-620 colon, 49.3%; with MCF7 breast, 33.4%; in the assay with HCT-116 colon, 13.3%. Further, the growth in the assay with HCC-2998 colon is 26.9%; in the assay on KM12 colon, 19%.
Regarding `Cc1n(Cc2ccc3ccccc3c2)c(Cl)c(Cl)[n+]1Cc1ccc2ccccc2c1`, the growth with T-47D breast is 10.3%; with BT-549 breast, 26.8%; with MDA-MB-435 melanoma it was -2.29% (active); with SW-620 colon it was 40.5%; in the assay on MCF7 breast, 21.4%; in the assay on HCT-116 colon, 18.2%. Further, the growth with HCC-2998 colon is 17.3%; in the assay with KM12 colon it was 0.454% (active).
Take `O=C(NNc1ccccc1)c1ccccc1`: the growth is 56.5% and 36.8% with T-47D breast; 105% and 72.2% in the assay on BT-549 breast; 69.4% in the assay with MDA-MB-435 melanoma; 57.1% and 45.7% with SW-620 colon; 82.9% and 90.4% with MCF7 breast; 79.6% and 68.5% with HCT-116 colon. In addition, the growth in the assay on HCC-2998 colon is 85.6%; with KM12 colon, 33.5%.
For the compound `C[C@]12CCc3c(ccc4cc(O)ccc34)[C@@H]1C[C@H](O)[C@@H]2O`, the growth with T-47D breast is 98.8%; in the assay on BT-549 breast, 94.7%; with MDA-MB-435 melanoma, 99%; in the assay with SW-620 colon, 96.4%; in the assay on MCF7 breast, 132%; with HCT-116 colon, 104%. In addition, the growth with HCC-2998 colon was 109%; in the assay on KM12 colon, 108%.
Turning to `COc1ccc(/C=N/C2=C(C#N)C(c3ccccc3)c3c(ccc4ccccc34)O2)cc1` (stereo not given), the growth in the assay on T-47D breast is 36.3%; with BT-549 breast, 35.7%; with MDA-MB-435 melanoma, -59.2% (active); with SW-620 colon it was 29.4%; in the assay on MCF7 breast, 15.4%; with HCT-116 colon, 24.8%. The growth is 48.8% in the assay with HCC-2998 colon and 29.1% in the assay with KM12 colon.
Consider `O=C(/C=C/C12c3ccccc3C(c3ccccc31)C1C(=O)NC(=O)C12)c1ccncc1` (stereo not given), for which the growth with T-47D breast is -4.38% (active); with BT-549 breast, 15.7%; in the assay on MDA-MB-435 melanoma, 9.93% (active); in the assay with SW-620 colon, 13.4%; in the assay with MCF7 breast it was 3.34% (active); with HCT-116 colon, -16.5% (active). Further, the growth was 88.2% with HCC-2998 colon and 7.72% (active) in the assay with KM12 colon.
As for `Cc1ccc(-c2nc3nc(-c4ccc(F)cc4)nc(N4CCCNCC4)c3o2)cc1`, the growth with T-47D breast is -63.8% (active); in the assay on BT-549 breast it was -76.9% (active); in the assay on MDA-MB-435 melanoma, -95.7% (active); with SW-620 colon it was -84.6% (active); in the assay on MCF7 breast, -72.4% (active); in the assay on HCT-116 colon it was -87.2% (active). Besides, the growth with HCC-2998 colon is -89.3% (active); in the assay with KM12 colon, -86.3% (active).
In the case of `COc1ccc(-c2cc(-c3cccnc3)nc3sc4c(Cl)nnnc4c23)cc1OC`, the growth with T-47D breast is 63.6%; with BT-549 breast, 99.9%; in the assay with MDA-MB-435 melanoma it was 104%; in the assay with SW-620 colon, 50.2%; in the assay on MCF7 breast, 43.8%; in the assay with HCT-116 colon, 94.8%. For the same compound, the growth in the assay on HCC-2998 colon was 115%; in the assay on KM12 colon it was 95.1%.
With `COc1ccc(/C=N/NC(=O)CN2CCN(c3cc4c(cc3F)c(=O)c(C(=O)O)cn4C3CC3)CC2)cc1O`, the growth with T-47D breast was 96.6%; with BT-549 breast it was 107%; with MDA-MB-435 melanoma it was 107%; in the assay on SW-620 colon, 102%; in the assay with MCF7 breast, 92.6%; in the assay on HCT-116 colon it was 93.4%. The results for the growth in the assay with HCC-2998 colon and with KM12 colon were 99.2% and 102%, respectively.
